Laboratory results: PubChem BioAssay (NCI)
About 79,000 compounds went through this panel and 15% of them were active in at least one assay; those are over-represented in the sample as a whole. The source made the active and inactive calls. No stated cut-off is given here; in the data, active means growth inhibition above about 70%; inactive means the rest.

Key:
[1] = NCI Yeast Anticancer Drug Screen. Data for the rad52 strain (AID 147);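 further: 0% = growth of vehicle-treated control cultures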; conditions: S. cerevisiae rad52 mutant growth inhibition, stronger effect = higher value
Summary of the method: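 Inhibition of yeast growth, referenced to vehicle controls, was the measured output for a strain with defective DNA damage repair.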

[2] = NCI Yeast Anticancer Drug Screen. Data for the wt1 strain (AID 149);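 further: 0% = growth of vehicle-treated wt1 cultures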; conditions: S. cerevisiae wt1 strain (SPY 50644) growth inhibition, stronger effect = higher value
Summary of the method: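 The wt1 strain was treated with compounds, and growth was compared with vehicle-treated cultures to give inhibition.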

[3] = NCI Yeast Anticancer Drug Screen. Data for the rad50EPP+ strain (AID 151);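 further: 0% = growth of vehicle-treated control cultures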; conditions: S. cerevisiae rad50 mutant strain, stronger effect = higher value
Summary of the method: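 Genetically defined yeast (rad50EPP+, DNA damage repair alteration) is grown with compound, and inhibition of growth is expressed relative to vehicle-treated controls.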

[4] = NCI Yeast Anticancer Drug Screen. Data for the rad50 strain (AID 155);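 further: 0% = growth of vehicle-only cultures of the same strain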; conditions: S. cerevisiae rad50 strain growth inhibition, stronger effect = higher value
Summary of the method: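 Cells are treated with compound, grown, and their growth is then scored against vehicle-only cultures of the same repair-deficient yeast strain.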

[5] = NCI Yeast Anticancer Drug Screen. Data for the mec2-1 strain (AID 157); conditions: S. cerevisiae mec2-1 strain, stronger effect = higher value
Summary of the method: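 Each compound was tested on mec2-1 yeast, a strain altered in DNA damage repair or cell cycle control. Growth inhibition is reported relative to vehicle.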

[6] = NCI Yeast Anticancer Drug Screen. Data for the rad14 strain (AID 159);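 further: 0% = growth of vehicle-treated control cultures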; conditions: S. cerevisiae rad14 strain growth inhibition, stronger effect = higher value
Summary of the method: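 Readout: yeast growth inhibition, referenced to vehicle-only cultures. Strain bears a defined alteration in DNA damage repair.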

[7] = NCI Yeast Anticancer Drug Screen. Data for the sgs1 mgt1 strain (AID 161);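 further: 0% = growth of cultures given vehicle only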; conditions: S. cerevisiae sgs1 mgt1 strain, stronger effect = higher value
Summary of the method: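 Read-out: growth inhibition vs vehicle controls. Cells: mutant yeast strain deficient in DNA damage repair.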

[8] = NCI Yeast Anticancer Drug Screen. Data for the CLN2oe strain (AID 163);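 further: 0% = growth of vehicle-only control cultures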; conditions: S. cerevisiae CLN2oe strain, stronger effect = higher value
Summary of the method: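 First, the altered yeast strain was treated with each compound; second, its growth was measured; finally, inhibition was derived by comparison with vehicle controls.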

[9] = NCI Yeast Anticancer Drug Screen. Data for the cln2 rad14 strain (AID 165);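 further: 0% = growth equal to vehicle treated cultures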; conditions: S. cerevisiae cln2 rad14 strain, stronger effect = higher value
Summary of the method: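 Test compounds were added to cln2 rad14 yeast cultures; inhibition of growth was then determined by comparison with vehicle treatment.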

[10] = NCI Yeast Anticancer Drug Screen. Data for the bub3 strain (AID 167); conditions: S. cerevisiae bub3 mutant strain, stronger effect = higher value
Summary of the method: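 Part of a panel of yeast mutants defective in DNA damage repair or cell cycle regulation. Each strain is grown with compound, and inhibition is calculated relative to solvent-treated cultures.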

[11] = NCI Yeast Anticancer Drug Screen. Data for the wt2 strain (AID 169);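 further: 0% = growth of vehicle-treated yeast cultures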; conditions: S. cerevisiae wt2 strain growth inhibition, stronger effect = higher value
Summary of the method: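 The panel's yeast strains carry defined changes in DNA repair or cell cycle genes. Each strain is grown with compound, and growth loss is scored relative to vehicle.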

[12] = NCI Yeast Anticancer Drug Screen. Data for the sgs1 strain (AID 173);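 further: 0% = growth of vehicle-only control cultures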; conditions: S. cerevisiae sgs1 mutant, stronger effect = higher value
Summary of the method: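 Vehicle-treated cultures served as reference for growth inhibition of a yeast strain altered in DNA damage repair or cell cycle control after compound exposure.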

[13] = NCI Yeast Anticancer Drug Screen. Data for the mlh1 rad18 strain (AID 175); conditions: S. cerevisiae mlh1 rad18 strain growth inhibition, stronger effect = higher value
Summary of the method: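 Inhibition values reflect reduced growth of mutant yeast versus vehicle-treated controls following compound exposure; the mutations affect DNA damage repair.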

[14] = NCI Yeast Anticancer Drug Screen. Data for the rad18 strain (AID 177); conditions: S. cerevisiae rad18 mutant growth inhibition, stronger effect = higher value
Summary of the method: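 Steps: expose repair-mutant yeast to compound; measure growth; express as inhibition relative to vehicle control.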

[15] = NCI Yeast Anticancer Drug Screen. Data for the mlh1 strain (AID 171);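 further: 0% = growth of vehicle-treated control cultures of the same strain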; conditions: S. cerevisiae mlh1 strain growth inhibition, stronger effect = higher value
Summary of the method: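 Inhibition values reflect reduced yeast growth in the presence of compound, referenced to vehicle controls, using a strain chosen for its alteration in DNA repair or cell cycle control.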

[16] = at 5.0 µM (retest, dose inferred, filed as 0.5)
[17] = at 50.0 µM (retest, dose inferred, filed as 5.0)

Measured: growth inhibition

COC(=O)CSc1nnc(CSc2ccc(Cl)cc2)n1-c1ccccc1
active: [10]; [17] 75% | [10]; at 50.0 µM 74.5%
inactive: [1]; at 1.2 µM 1% | [1]; at 3.7 µM 3% | [1]; at 11.0 µM 5% | [1]; at 33.0 µM 12% | [1]; at 100.0 µM 5% | [2]; at 1.2 µM -1% | [2]; at 3.7 µM -2% | [2]; at 11.0 µM -3% | [2]; at 33.0 µM 0% | [2]; at 100.0 µM 2% | [3]; at 1.2 µM -2% | [3]; at 3.7 µM 0% | [3]; at 11.0 µM -2% | [3]; at 33.0 µM -5% | [3]; at 100.0 µM -11% | [4]; at 1.2 µM 2% | [4]; at 3.7 µM 4% | [4]; [16] -16% | [4]; at 11.0 µM 9% | [4]; at 33.0 µM 15% | [4]; [17] 15% | [4]; at 50.0 µM 6.25% | [4]; at 100.0 µM 12% | [5]; at 1.2 µM -3% | [5]; at 3.7 µM -1% | [5]; [16] -9% | [5]; at 11.0 µM 3% | [5]; at 33.0 µM 10% | [5]; [17] 18% | [5]; at 50.0 µM 16.9% | [5]; at 100.0 µM 12% | [6]; at 1.2 µM 0% | [6]; at 3.7 µM 2% | [6]; at 11.0 µM 10% | [6]; at 33.0 µM 15% | [6]; at 100.0 µM 13% | [7]; [16] -11% | [7]; [17] 68% | [7]; at 50.0 µM 58.5% | [8]; at 1.2 µM -2% | [8]; at 3.7 µM 6% | [8]; at 11.0 µM 14% | [8]; at 33.0 µM 19% | [8]; at 100.0 µM 19% | [9]; [16] -6% | [9]; [17] 43% | [9]; at 50.0 µM 44% | [10]; at 1.2 µM -1% | [10]; at 3.7 µM 6% | [10]; [16] 7% | [10]; at 11.0 µM 22% | [10]; at 33.0 µM 46% | [10]; at 100.0 µM 57% | [11]; at 1.2 µM -1% | [11]; at 3.7 µM 1% | [11]; at 11.0 µM -1% | [11]; at 33.0 µM 1% | [11]; at 100.0 µM 4% | [12]; at 1.2 µM -2% | [12]; at 3.7 µM -3% | [12]; at 11.0 µM 2% | [12]; at 33.0 µM 13% | [12]; at 100.0 µM 15% | [13]; [16] -11% | [13]; [17] 32% | [13]; at 50.0 µM 7% | [14]; at 1.2 µM -1% | [14]; at 3.7 µM 2% | [14]; at 11.0 µM 4% | [14]; at 33.0 µM 8% | [14]; at 100.0 µM 9%

O=[N+]([O-])c1cccc2nc3ccccc3c(NCCc3cccc[n+]3[O-])c12
inactive: [1]; at 1.2 µM 15% | [1]; at 3.7 µM 47% | [2]; at 1.2 µM 0% | [2]; at 3.7 µM 1% | [2]; at 11.0 µM 11% | [2]; at 33.0 µM 27% | [3]; at 1.2 µM 21% | [3]; at 3.7 µM 43% | [4]; at 1.2 µM 10% | [4]; at 3.7 µM 30% | [4]; at 11.0 µM 68% | [5]; at 1.2 µM 2% | [5]; at 3.7 µM 18% | [5]; [16] 25% | [5]; at 11.0 µM 62% | [6]; at 1.2 µM 12% | [6]; at 3.7 µM 37% | [10]; at 1.2 µM -12% | [10]; at 3.7 µM -13% | [10]; [16] 3% | [10]; at 11.0 µM -11% | [10]; at 33.0 µM 17% | [10]; at 50.0 µM 53.2% | [10]; at 100.0 µM 65% | [11]; at 1.2 µM 1% | [11]; at 3.7 µM 3% | [11]; at 11.0 µM 14% | [11]; at 33.0 µM 35% | [15]; at 1.2 µM 0% | [15]; at 3.7 µM 3% | [15]; at 11.0 µM 20% | [15]; at 33.0 µM 50% | [12]; at 1.2 µM 43%
active: [1]; at 11.0 µM 81% | [1]; at 33.0 µM 92% | [1]; at 100.0 µM 97% | [2]; at 100.0 µM 70% | [3]; at 11.0 µM 72% | [3]; at 33.0 µM 82% | [3]; at 100.0 µM 90% | [4]; [16] 70% | [4]; at 33.0 µM 88% | [4]; [17] 96% | [4]; at 50.0 µM 87.5% | [4]; at 100.0 µM 94% | [5]; at 33.0 µM 95% | [5]; [17] 98% | [5]; at 50.0 µM 83.2% | [5]; at 100.0 µM 98% | [6]; at 11.0 µM 89% | [6]; at 33.0 µM 97% | [6]; at 100.0 µM 99% | [7]; [16] 91% | [7]; [17] 97% | [7]; at 50.0 µM 91.8% | [9]; [16] 85% | [9]; [17] 99% | [9]; at 50.0 µM 95.2% | [10]; [17] 83% | [11]; at 100.0 µM 79% | [15]; at 100.0 µM 89% | [12]; at 3.7 µM 75% | [12]; at 11.0 µM 89% | [12]; at 33.0 µM 93% | [12]; at 100.0 µM 96% | [13]; [16] 88% | [13]; [17] 98% | [13]; at 50.0 µM 93.8% | [14]; at 1.2 µM 92% | [14]; at 3.7 µM 94% | [14]; at 11.0 µM 94% | [14]; at 33.0 µM 96% | [14]; at 100.0 µM 96%

O=S(=O)(N/N=C/c1cccc(Cl)c1)c1ccccc1
active: [1]; at 33.0 µM 88% | [1]; at 100.0 µM 99% | [2]; at 100.0 µM 99% | [4]; at 33.0 µM 87% | [4]; [17] 92% | [4]; at 50.0 µM 89.9% | [4]; at 100.0 µM 98%
inactive: [1]; at 1.2 µM -4% | [1]; at 3.7 µM -3% | [1]; at 11.0 µM 8% | [2]; at 1.2 µM 0% | [2]; at 3.7 µM 4% | [2]; at 11.0 µM 3% | [2]; at 33.0 µM 65% | [3]; at 1.2 µM 4% | [3]; at 3.7 µM 8% | [3]; at 11.0 µM 18% | [3]; at 33.0 µM 18% | [3]; at 100.0 µM 25% | [4]; at 1.2 µM -1% | [4]; at 3.7 µM -1% | [4]; [16] -14% | [4]; at 11.0 µM 7% | [5]; at 1.2 µM -3% | [5]; at 3.7 µM 4% | [5]; [16] -18% | [5]; at 11.0 µM 13% | [5]; at 33.0 µM 54% | [5]; [17] 66% | [5]; at 50.0 µM 55.5%
